An excerpt weighted towards active compounds, which were near 2.3% of everything screened.
CHO-K1 Ca antag: counter-screen for M1 antagonists: effect in parental CHO-K1 cells | ATP-induced calcium, Fluo-8 fluorescence | AID 602250 | inhibition, % at 3 µM | 360,000 tested, 0.6% active;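 active = inhibition above a per-plate cutoff, the plate's mean sample inhibition plus 3 SD, cut at about 24% in these data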;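 also: 0% = DMSO plus EC80 ATP and 100% = DMSO alone without ATP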
M1 ag: human M1 muscarinic receptor agonism; 360,000 tested, 0.33% active; AID 588814; CHO-K1 hM1, Fluo-8 calcium fluorescence, agonist mode; 0% DMSO, 100% acetylcholine EC100; activation, % at 3 µM;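 active = activation above the run's mean compound activation plus 3 SD, cut at about 16% in these data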;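 also: peak over basal fluorescence ratio within a 140 s kinetic read after compound addition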
Target sequence (P11229 whole entry, looked up): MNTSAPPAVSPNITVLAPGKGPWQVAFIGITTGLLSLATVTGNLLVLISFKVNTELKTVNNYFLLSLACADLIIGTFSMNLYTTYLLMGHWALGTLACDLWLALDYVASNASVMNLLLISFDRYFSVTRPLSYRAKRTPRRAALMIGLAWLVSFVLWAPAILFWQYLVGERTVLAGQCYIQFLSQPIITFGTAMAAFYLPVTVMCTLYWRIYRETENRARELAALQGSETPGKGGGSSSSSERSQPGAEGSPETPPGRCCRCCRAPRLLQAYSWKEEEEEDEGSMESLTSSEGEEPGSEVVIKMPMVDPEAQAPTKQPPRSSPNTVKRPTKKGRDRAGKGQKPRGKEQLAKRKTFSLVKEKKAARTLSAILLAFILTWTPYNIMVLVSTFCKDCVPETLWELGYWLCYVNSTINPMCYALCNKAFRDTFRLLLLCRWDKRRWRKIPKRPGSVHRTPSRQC
CHO-K1 Ca ag: nonselective activator or artifact in parental CHO-K1 cells; Fluo-8 calcium fluorescence; scaled to maximal ATP response, vehicle zero; activation, % at 3 µM; 360,000 tested, 0.48% active; in the data active = activation above about 15%;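 also: untransfected CHO-K1 host cells lacking M1 receptor as counterscreen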
M1 antag: blocks human M1 muscarinic receptor. 360,000 tested, 1.3% active. AID 588852. inhibition, % at 3 µM. CHO-K1 hM1, Fluo-8 calcium fluorescence, ACh EC80 antagonist;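 active = percent inhibition above its own plate's cutoff, namely the mean of that plate's compound wells plus 3 SD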;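 also: peak over basal fluorescence ratio during 140 s after agonist addition; 0% = ACh EC80 plus DMSO and 100% = DMSO alone without agonist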
M1 PAM parental: nonselective activator or artifact in parental CHO-K1 calcium assay. ATP EC20, Fluo-8 calcium fluorescence; 0% at ATP EC20, 100% at ATP max. activation, % at 3 µM. 360,000 tested, 0.02% active. AID 602247;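 active = activation above the run cutoff, the mean activation of all test compounds plus 3 SD, cut at about 40% in these data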;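 also: peak over basal fluorescence ratio in a 140 s read after ATP addition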
CHRM1 PAM: positive allosteric modulators of human M1 muscarinic receptor; P11229; CHO-K1 hM1, Fluo-8 calcium fluorescence, ACh EC20; 0% = ACh EC20, 100% = maximal ACh; activation, % at 3 µM; 360,000 tested, 0.088% active; AID 588819; in the data active = activation above about 19%, passing the limit was not always enough
Active calls of the source: *.

SMILES	CHO-K1 Ca antag	M1 ag	CHO-K1 Ca ag	M1 antag	M1 PAM parental	CHRM1 PAM
Cc1ccc(C(=O)NCC(=O)N2CCN(c3cccc(Cl)c3)CC2)s1	5	-1	0	4	-13	5
O=c1c2ccc([N+](=O)[O-])cc2ncn1CCOc1ccc(Cl)cc1	4	-1	6	44*	0	-15
Cc1cc(C)nc(/N=C(\N)Nc2ccc(-c3ccccc3)cc2)n1	10	5	27*	12	-16	-16
CCCCCCCCNCCS(=O)(=O)NCCCCCCCC	-5	-1	0	-10	18	6
COc1ccc(C(=O)NCC(=O)OCC(=O)NC2CCCCCC2)cc1	4	-4	0	8	-18	-6
CC(C)OC(=O)/C(C#N)=C\c1cccnc1	-14	-3	0	2	-7	-1
CCC1(c2ccccc2)NC(=O)N(CC(=O)Nc2ccc(S(N)(=O)=O)cc2)C1=O (stereo not given)	11	-4	0	4	6	-2
CC(=O)c1c(O)cc2c3c1OC(C)(C)C1CCC(C)(CC31)O2 (stereo not given)	-11	-7	1	12	13	-17
CCOC(=O)C1CCCN(C(=O)c2ccc(-c3ccccc3Cl)o2)C1 (stereo not given)	-1	5	1	-8	12	2
O=S(=O)(c1cc(C(F)(F)F)ccc1Cl)N1CCN(c2ncnc3ccccc23)CC1	15	1	12	39*	-13	-14
CC(C)C[C@H]1CN=C(N(C)C)N1CCc1cccc(F)c1	-15	-13	0	6	-12	-4
CCN1CCN(CCCNC(=O)c2ccc(/C=C3/Sc4ccccc4N(Cc4ccccc4F)C3=O)cc2)CC1	-13	-3	7	29*	18	-17
CCOC(=O)C1CCCN(C(=O)C2c3ccccc3Oc3ccccc32)C1 (stereo not given)	6	79*	20*	35*	8	-30
CCCc1cc(C(=O)Nc2cc(OC)ccc2OC)cs1	25*	-5	-1	-5	-29	1
CCn1c(=O)c(-c2cc(=O)[nH][nH]2)c(O)c2ccccc21	-14	-8	0	-5	18	11
O=S(=O)(c1ccc(F)cc1)N1CCC(N2CCCC2)CC1	40*	-13	0	12	5	-10
CN(Cc1nccs1)C(=O)c1cc(COc2cccc3cnccc23)on1	15	4	16*	23	-15	-10
CC(=O)NCCC(=O)N(C)CC1CCN(CCc2cccc(C(F)(F)F)c2)CC1	-3	-5	0	-3	7	0
COc1ccc(NC(=O)c2cccc(S(=O)(=O)Nc3ccc(Br)cc3)c2)cn1	18	-2	16*	18	-1	-9
CN(C)CCN(Cc1ccccc1)c1ccnc(N(C)C)c1C#N	-10	-5	0	1	6	0
O=C(NCCc1ccc(F)cc1)C(=O)NCC1CCCN1S(=O)(=O)c1ccccc1 (stereo not given)	11	2	10	27*	-9	-7
CN1CCCC(C#CC(O)(c2ccccc2)c2ccccc2)C1 (stereo not given)	-2	-13	0	99*	3	-35
CC(=O)Nc1ccc(CN2CCCC(C(=O)c3cccc(C(F)(F)F)c3)C2)cc1 (stereo not given)	-3	-9	3	64*	20	-26
CC1CCN(C(=O)CCS(=O)(=O)c2cc3c(cc2Cl)NC(=O)CO3)CC1	-6	-1	1	-12	20	3
FC(F)(F)c1cccc(-c2nc3nc(Cl)c(Cl)nc3[nH]2)c1	6	5	18*	33	-17	-11
COc1ccc(NC(=S)NC(=O)Cc2ccccc2)c(OC)c1	-11	7	7	-11	15	10
CCOc1cccc(-c2c(C(=O)N/N=C/c3sccc3C)nnn2-c2nonc2N)c1	-6	1	3	-1	5	6

Screens as filed in PubChem.
